Bioassay records from PubChem BioAssay.
DAX1 inh-1 – DAX1 (NR0B1) inhibitors on StAR promoter, primary screen, cell-based, luminescence, SF-1 (NR5A1), full-length DAX-1; HEK293T StAR-luciferase reporter, SF-1/DAX-1 repression relief; inhibition, % at 6.8 µM; 370,000 compounds, 1.1% hits; AID 652010, 2013;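 active = inhibition above the mean over all tested compounds plus 3 SD, cut at about 3.6% in these data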;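 note: 0% = DAX-1 cells with DMSO and 100% = cells lacking DAX-1 with DMSO; higher inhibition means more luminescence from relief of DAX-1 repression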
DAX1 inh-2 – DAX1 (NR0B1) inhibitors, primary screen, cell-based, HEK293, Gal4-DAX1, luciferase luminescence; AID 504766, 2011; Nuclear receptor subfamily 0 group B member 1 (Homo sapiens), P51843; HEK293 Gal4-DAX1 luciferase reporter; inhibition, % at 6.75 µM; 340,000 compounds, 0.99% hits;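 active = inhibition above the mean over all tested compounds plus 3 SD, cut at about 4.2% in these data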;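 note: 0% = DAX1-transfected cells with DMSO and 100% = empty-vector control cells with DMSO; inhibition shows as a rise in luminescence from relieved DAX1 repression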
ssDAF12 agonist – S. stercoralis DAF-12 nuclear receptor activators, primary screen, cell-based, luminescence, HEK293, GRIP1 co-expression, lit1-tk-luc; 370,000 compounds, 1% hits; activation, % at 6.8 µM; AID 652126, 2013; Nuclear hormone receptor DAF-12 (Strongyloides stercoralis); HEK293 ssDAF-12/GRIP1 lit1-tk-luc reporter; % of 3 µM dafachronic acid response;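 active = activation above the mean over all tested compounds plus 3 SD, cut at about 0.9% in these data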;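 note: 0% = DMSO-only wells and 100% = 3 µM delta7-dafachronic acid wells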
hgDAF-12 ag – H. glycines DAF-12 receptor agonists, primary screen, cell-based, luminescence, HEK293, GAL4 fusion, UAS-luciferase; activation, % at 6.8 µM; HEK293 GAL4-hgDAF12 UAS-luciferase reporter, agonist luminescence; normalized to butyrate control; 370,000 compounds, 1.8% hits; Nuclear hormone receptor DAF-12 (Heterodera glycines), GAL4 fusion;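 active = activation above a cutoff set at the mean of all screened compounds plus 3 SD, cut at about 10% in these data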;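 note: 0% = DMSO wells and 100% = sodium butyrate wells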
hcDAF-12 act – H. contortus DAF-12 nuclear receptor activators, primary screen, cell-based, luminescence, HEK293, lit1-tk-luc reporter; activation, % at 6.8 µM; 370,000 compounds, 1.4% hits; HEK293 hcDAF-12 lit1-tk-luc reporter; 0% DMSO, 100% Δ7-dafachronic acid;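 active = activation above the mean of all tested compounds plus 3 SD, cut at about 5.5% in these data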;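 note: 100% = response to 3 µM Δ7-dafachronic acid high control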
DAX1 inh confirm – DAX1 (NR0B1) inhibitors relieving SF-1 repression, confirmation, cell-based, luminescence, HEK293T, full-length DAX-1, SF-1 activated StAR promoter; inhibition, % at 6.8 µM; AID 652134, 2013; HEK293T StAR-promoter luciferase reporter, SF-1/DAX-1 repression; shares compounds with DAX1 inh-1; 2,400 compounds, 87% hits;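 active = inhibition above the average of every tested compound plus 3 SD, cut at about 3.8% in these data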;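 note: 0% = DAX-1 cells with DMSO and 100% = no DAX-1 control cells with DMSO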
SF1 mutant ctr – StAR reporter signal changes without DAX1, counter-screen for DAX1 inhibitor project, cell-based, luminescence, AF-2 mutant SF-1, transactivation; shares compounds with DAX1 inh-1; HEK293 StAR-luciferase, SF-1 AF2 mutant; inhibition, % at 6.8 µM; 2,400 compounds, 78% hits; AID 652136, 2013;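 active = inhibition above the mean of all tested compounds plus 3 SD, cut at about 3% in these data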;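 note: 0% = DAX-1 transfected cells with DMSO and 100% = cells without DAX-1 with DMSO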
LXR ag – LXR agonists, Gal4 luciferase reporter, confirmation, counter-screen for hcDAF-12 agonist project, cell-based, luminescence, HEK293, H. contortus campaign. AID 743027, 2013. shares compounds with hcDAF-12 act. 3,400 tested, under 10 active. activation, % at 6.8 µM. HEK293 Gal4-LXR tk-luc reporter, 24 h; normalized: DMSO 0%, positive control 100%;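 active = mean percent activation of the reporter above a cutoff set as the average over tested compounds plus their standard deviation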
Target sequence (P55055 whole entry, looked up, the tested form may be a part): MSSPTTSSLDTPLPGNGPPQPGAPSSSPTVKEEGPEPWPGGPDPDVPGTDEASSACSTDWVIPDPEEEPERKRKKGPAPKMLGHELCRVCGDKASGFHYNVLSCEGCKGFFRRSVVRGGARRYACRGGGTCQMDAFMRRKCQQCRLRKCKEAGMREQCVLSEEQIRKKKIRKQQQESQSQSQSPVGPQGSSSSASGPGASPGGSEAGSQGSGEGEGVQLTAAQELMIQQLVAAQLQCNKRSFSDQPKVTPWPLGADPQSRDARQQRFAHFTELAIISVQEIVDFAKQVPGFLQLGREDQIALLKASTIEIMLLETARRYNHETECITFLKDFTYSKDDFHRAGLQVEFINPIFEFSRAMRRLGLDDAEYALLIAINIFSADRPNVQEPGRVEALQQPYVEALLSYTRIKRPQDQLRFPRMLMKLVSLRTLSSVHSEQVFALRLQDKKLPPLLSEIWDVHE
hcDAF12 ag – H. contortus DAF-12 receptor agonists, confirmation, cell-based, luminescence, HEK293, lit1-tk-luc, triplicate; shares compounds with hcDAF-12 act; HEK293 hcDAF-12 lit1-tk-luc reporter; % of Δ7-dafachronic acid response; activation, % at 6.8 µM; 3,400 compounds, 61% hits; AID 743032, 2013;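 active = mean activation across triplicate tests above the threshold derived from the earlier primary screen, cut at about 5.5% in these data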;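 note: 0% = DMSO only wells and 100% = 3 µM Δ7-dafachronic acid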
hgDAF12 ag – H. glycines DAF-12 receptor agonists, confirmation, cell-based, luminescence, HEK293, GAL4-LBD fusion; HEK293 GAL4-hgDAF12 luciferase reporter, agonist mode; percent of butyrate response; shares compounds with hgDAF-12 ag; 3,300 compounds, 80% hits; activation, % at 6.8 µM;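 active = mean activation over triplicate wells above the hit cutoff derived from the earlier primary screen, cut at about 11% in these data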;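 note: 0% = DMSO low control and 100% = 2 mM sodium butyrate high control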
LXRb DAF12 ctr – LXR agonists, Gal4 luciferase reporter, confirmation, counter-screen for hgDAF-12 agonist project, cell-based, luminescence, HEK293, H. glycines campaign. shares compounds with hgDAF-12 ag. 24 h. activation, % at 6.8 µM. 3,300 tested, under 10 active. AID 743051, 2013;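 active = mean activation of the triplicate above a set limit carried over from the primary screen, none filed active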
Starred values were filed as active, the others as inactive; . = no result shown. Rows were chosen to be rich in hits. Some 4.1% of all compounds tested hit in one or more screens of this group.

SMILES | DAX1 inh-1 | DAX1 inh-2 | ssDAF12 agonist | hgDAF-12 ag | hcDAF-12 act | DAX1 inh confirm | SF1 mutant ctr | hgDAF12 ag | LXRb DAF12 ctr | others
COC(=O)c1ccc2nc(-c3ccc(C)cc3)c(Cc3ccccc3)n2c1 | 1 | . | 0 | 5 | 0 | . | . | . | .
Clc1ccccc1Nc1nc2ccccc2o1 | 9.3* | 1 | 1.2* | 13* | 11* | 14* | 9.0* | 23* | 1 | LXR ag=1;hcDAF12 ag=10*
C=CCn1c(=O)c(C(=O)Nc2ccccc2S(N)(=O)=O)c(O)c2ccccc21 | 5.8* | 1 | 1.1* | 15* | 12* | 10* | 4.0* | 11* | 0 | LXR ag=1;hcDAF12 ag=5
CSc1ccc(/C=C/C(=O)Nc2ccccc2)cc1 | 14* | -3 | 1 | 14* | 11* | 6.8* | 4.3* | 16* | 1 | LXR ag=2;hcDAF12 ag=7.4*
Cc1cc(C(=O)Nc2nc(C)c(C(=O)N(C)C)s2)ccc1[N+](=O)[O-] | 4.6* | 1 | 0 | 14* | 3 | 13* | 5.4* | 11* | 1
O=C(Nc1ccc2c(c1)CCC2)c1ccccc1F | 6.7* | 2 | 1 | 20* | 15* | 14* | 7.2* | 21* | 1 | LXR ag=2;hcDAF12 ag=12*
COCCCN1C(=O)[C@H](CC(=O)NCCc2ccccc2OC)[C@]2(C(=O)OC)CCCCC=C12 | 0 | . | -1 | 3 | -2 | . | . | . | .
CCn1cc(CNC(=O)c2ccc3nc(Cc4ccccc4F)oc3c2)cn1 | -1 | -1 | -1 | 0 | -1 | . | . | . | .
O=C1c2ccccc2S(=O)(=O)N1CC1CC(c2ccc(Cl)cc2)=NO1 (stereo not given) | 4.8* | 2 | 0 | 15* | 6.7* | 14* | 7.5* | 14* | 1 | LXR ag=1;hcDAF12 ag=3
C/C(=N\Nc1cccc2cccnc12)c1ccc[nH]1 | 7.5* | 2 | 1.3* | 20* | 10* | 14* | 5.2* | 18* | 1 | LXR ag=1;hcDAF12 ag=9.9*
Fc1ccc(-c2nnc3ccc(N4CCc5ccccc5C4)nn23)cc1 | -3 | -2 | -2 | -2 | -4 | . | . | . | .
c1ccc(-c2c[nH]c3cccc(-c4cc5ccccc5o4)c23)cc1 | -1 | . | 0 | 3 | 3 | . | . | . | .
O=C(CC(=O)c1ccncc1)c1ccccc1 | 1 | 0 | -1 | 5 | 2 | . | . | . | .
